For test [1], the target named is Cytochrome P450 3A7 (Homo sapiens) (UniProt P24462). As to the kind of experiment: Cytochrome P450 family 3 subfamily A member 7 (CYP3A7) small molecule antagonists: luciferase biochemical qHTS assay (AID 1963596). Further: nearly all actives have a fitted effect of over 40% in size. Further: potency means the concentration at half of the fitted maximal effect. On activity change, negative = inhibition: on the % scale 0 is the no-effect control and ±100 the full control effect. A digest of the protocol: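 Luminescence from luciferin released by CYP3A7 from a proluciferin substrate, read 20 min after detection reagent. Compound and enzyme-substrate mix sat 10 min before NADPH regeneration solution; reaction ran 1 h at room temperature.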
Sequence of Cytochrome P450 3A7 (Homo sapiens) (P24462 whole entry, looked up): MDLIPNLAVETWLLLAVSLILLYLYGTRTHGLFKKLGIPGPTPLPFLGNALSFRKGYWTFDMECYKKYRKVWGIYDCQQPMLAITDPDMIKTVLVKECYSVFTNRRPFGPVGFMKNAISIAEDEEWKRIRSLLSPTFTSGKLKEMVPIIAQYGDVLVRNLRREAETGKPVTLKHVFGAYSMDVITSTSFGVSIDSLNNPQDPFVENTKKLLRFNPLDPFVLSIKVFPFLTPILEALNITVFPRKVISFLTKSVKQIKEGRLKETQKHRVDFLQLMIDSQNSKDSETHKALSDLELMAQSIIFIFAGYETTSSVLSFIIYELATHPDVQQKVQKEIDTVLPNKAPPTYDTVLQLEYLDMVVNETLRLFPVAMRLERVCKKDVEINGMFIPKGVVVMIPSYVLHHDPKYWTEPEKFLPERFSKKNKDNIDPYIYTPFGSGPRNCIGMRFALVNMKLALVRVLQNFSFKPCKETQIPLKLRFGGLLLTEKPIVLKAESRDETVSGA

Test [2] in a line: Viability qHTS for spleen associated tyrosine kinase inhibitor (SYKi) naive MV4-11 cells (AID 1963823). Further: nearly all actives have a fitted effect of over 40% in size. Further: potency means the concentration at half of the fitted maximal effect. A digest of the protocol:
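Viability of MV4-11 AML cells lacking prior SYK inhibitor exposure is scored by CellTiter-Glo luminescence following 72 hr compound incubation at 37 C, 5% CO2, seeded at 500 cells per well.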

A short description of test [3]: Viability qHTS for spleen associated tyrosine kinase inhibitor (SYKi) drug resistant MV4-11 cells (AID 1963824). Further: nearly all actives have a fitted effect of over 35% in size. Further: potency means the concentration at half of the fitted maximal effect. The procedure, abridged:
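SYK-inhibitor-resistant MV4-11 AML cells were seeded at 500 per well onto compound and cultured 72 hours (37 °C, 5% CO2). CellTiter-Glo was then added, and after 10 min at room temperature, luminescence gave viability.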

Test [4] is described as follows: Quantitative highthroughput screen to assess conditional lethalithy of NOMO1 cells grown in RPMI1640 with untreated serum (RPMI+s) (AID 1963876). Further: nearly all actives have a fitted effect of over 35% in size. Further: potency means the concentration at half of the fitted maximal effect.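 On Viability: 100% = DMSO wells and 0% = empty wells without cells.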 The procedure, abridged: (§1)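 Each medium arm—HPLM with 10% dialyzed FBS, or RPMI1640 with 5 mM glucose and 10% untreated or dialyzed FBS—was screened against an 11-point, 3-fold compound titration for 48 h at 37 °C, with CellTiter-Glo luminescence as endpoint.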

The nature of test [5]: Quantitative highthroughput screen to assess conditional lethalithy of NOMO1 cells grown in RPMI1640 with dialyzed fetal bovine serum (RPMI+ds) (AID 1963877). Further: nearly all actives have a fitted effect of over 30% in size. Further: potency means the concentration at half of the fitted maximal effect.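 On Viability: series mostly up to about 46 µM; 100% = DMSO control wells and 0% = empty wells.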 A digest of the protocol:
as §1

A short description of test [6]: Quantitative highthroughput screen to assess conditional lethalithy of NOMO1 cells grown in Human Plasma-Like Medium with dialyzed fetal bovine serum (HPLM+ds) (AID 1963878). Further: nearly all actives have a fitted effect of over 35% in size. Further: potency means the concentration at half of the fitted maximal effect.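 On Viability: 100% = DMSO wells and 0% = empty wells on each plate.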 The procedure, abridged: as §1
Test [7] in a line: Quantitative highthroughput screen to assess conditional lethalithy of P12 Ichikawa cells grown in Human Plasma-Like Medium with dialyzed fetal bovine serum (HPLM+ds) (AID 1963879). Further: series mostly up to about 46 µM; nearly all actives have a fitted effect of over 35% in size. Conditions: Potency: viability. A digest of the protocol: as §1
The nature of test [8]: Quantitative highthroughput screen to assess conditional lethalithy of P12 Ichikawa cells grown in RPMI1640 with dialyzed fetal bovine serum (RPMI+ds) (AID 1963880). Conditions: Potency: P12-Ichikawa viability. A digest of the protocol: as §1
Test [9] in a line: Quantitative highthroughput screen to assess conditional lethalithy of P12 Ichikawa cells grown in RPMI1640 with untreated serum (RPMI+s) (AID 1963881). Conditions: Potency: viability. A digest of the protocol: as §1
Test [10] is described as follows: Quantitative highthroughput screen to assess conditional lethalithy of SEM cells grown in Human Plasma-Like Medium with dialyzed fetal bovine serum (HPLM+ds) (AID 1963882). The procedure, abridged:
as §1

The nature of test [11]: Quantitative highthroughput screen to assess conditional lethalithy of SEM cells grown in RPMI1640 with unreated serum (RPMI+s) (AID 1963883). A digest of the protocol: as §1
Test [12] in a line: Quantitative highthroughput screen to assess conditional lethalithy of SEM cells grown in RPMI1640 with dialyzed fetal bovine serum (RPMI+ds) (AID 1963884). The procedure, abridged:
as §1

Test [13] in a line: Cellular viability qHTS for adrenocortical cancer (ACC) cell line SW-13 (AID 1963989).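 Further: cells grown in serum-free medium with ITS supplement; on the % scale 0 is the no-effect control and ±100 the full control effect; nearly all actives have a fitted effect of over 65% in size.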 The note with it: SW-13 ACC cells viability, CellTiter-Glo, 48 h; activity (max response): stronger effect = lower value. A digest of the protocol: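 Here, serum-free SW-13 cultures were dosed up to 46 uM. Following 48 h, ATP-dependent luminescence (CellTiter-Glo) reported viable cells, and logistic modeling produced IC50 values.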

“And” between values parts separate entries of the source, which are not always exact repeats. Equal values may be shown once. Results filed as inconclusive are left out. More than one record can exist for a structure, and the calls need not agree. Values without a mark were called inactive. The source made the active and inactive calls. The call rests on the fitted dose curve; in most records, active means well fitted curve in the direction sought with a large enough effect; inconclusive means small, poorly fitted or top-dose-only effect, or another doubt; inactive means no such curve, though single readings can be large; an effect the other way counts as inactive or inconclusive.

With `COc1ccc(CCO[C@@H]2CCCC[C@H]2N2CC[C@@H](O)C2)cc1OC`, the Potency result in test [1], in test [2] and in test [3] was “inactive” in each case.

As for `O=C(O)CCC(=O)O`, the Potency entry in test [1], in [2] and in [3] was “inactive” throughout.

For `O=C(c1ccccn1)c1cnn2c(-c3ccncc3)ccnc12`, the Potency entry in test [1], in test [2] and in [3] was “inactive” throughout.

Take `O=C(NCc1ccccn1)Nc1nnc(-c2ccco2)o1`: the Potency result in [1], in test [2] and in test [3] was “inactive” in each case.

`Cc1cc(Nc2ncc3cc(-c4c(Cl)cccc4Cl)c(=O)n(C)c3n2)ccc1F`: in test [1], the Potency entry is “inactive”. Further, the values for the Potency in test [2] and in test [3] were 0.461 µM (active) and 0.517 µM (active), respectively.

On to `COC(=O)c1ccc(N2CCN(C)CC2)c(NC(=O)c2cccc(OC)c2)c1`, for which the Potency entry in test [1], in [2] and in test [3] was “inactive” throughout.

On to `CCCCN(CCCC)CC(O)c1cc(Cl)cc2c1-c1ccc(Cl)cc1/C2=C/c1ccc(Cl)cc1` (centres undefined), for which the Potency entry in test [1] was “inactive”. Moreover, the Potency in [2] was 20.9 µM (active); in test [3], 18.8 µM (active).

As to `N[C@@H](CC(=O)N1CCn2c(nnc2C(F)(F)F)C1)Cc1[nH]nc2c(F)c(F)ccc12`, the Potency entry in test [1], in test [2] and in [3] was “inactive” each time.

As to `CCCCCCCCCCCCCCCCN`, the Potency result in [1], in test [2] and in test [3] was “inactive” each time.

`C[C@@H](O)[C@H](NC(=O)c1ccc(C#Cc2ccc(CN3CCOCC3)cc2)cc1)C(=O)NO`: the Potency result in test [1] was “inactive”. Further, the Potency in test [2] and in test [3] was 23.1 µM (active) throughout.

On to `CNC(C)C(=O)NC(C(=O)N1CCCC1C(=O)Nc1cccc2ncccc12)C(C)C` (centres undefined), for which the Potency result in [1] and in [2] was “inactive” each time. Besides, in test [3], the Potency is 11.6 µM (active).

On to `c1cc(-c2cc(C3CCNCC3)[nH]n2)ccn1`, for which the Potency entry in test [1], in test [2] and in [3] was “inactive” throughout.

Consider `COc1ccc(C2(CNC(=O)c3ccc(NC(=O)c4ccco4)cc3)CCOCC2)cc1`, for which the Potency entry in test [1], in [2] and in test [3] was “inactive” each time.

Consider `CCC(C)(Oc1ccc(C2(c3ccc(OC(C)(CC)C(=O)O)cc3)CCCCC2)cc1)C(=O)O` (centres undefined), for which the Potency result in test [1], in test [2], in test [3], in test [4], in test [5] and in [6] was “inactive” throughout. Besides, the Potency result in test [7], in [8], in test [9], in test [10], in test [11] and in test [12] was “inactive” in each case. Moreover, in [13], the activity (max response) is -4.64% and -4.83%.

Take `CCN1C[C@H](C)n2c(c(O)c3c(=O)n(Cc4ccc(F)c(Cl)c4)nc(C(=O)NC)c32)C1=O`: the Potency entry in test [1], in [2], in test [3], in test [7], in test [8] and in test [9] was “inactive” throughout. Further, the Potency result in [10], in test [11] and in test [12] was “inactive” throughout. Further, the results for the Potency in [4], in [5] and in test [6] were 23.5 µM (active), 16.6 µM (active) and 16.6 µM (active), respectively.

Consider `O=C(NCCCCN1CCN(c2cccc(Cl)c2Cl)CC1)c1cc2ccccc2s1`, for which the values for the Potency in [1], in test [2] and in test [3] were 2.82 µM (active), 23.1 µM (active) and 23.1 µM (active), respectively.

`O=C(OC1C[C@H]2CC[C@@H](C1)[N+]21CCCC1)C(O)(c1ccccc1)c1ccccc1` (some centres undefined): the Potency result in test [1], in [2], in test [3], in test [4], in [5] and in test [6] was “inactive” in each case. Besides, the Potency result in [7], in test [8], in test [9], in [10], in [11] and in test [12] was “inactive” each time. Besides, the activity (max response) in test [13] is -1.15%.

On to `Nc1nc(Cl)nc2c1ncn2[C@@H]1O[C@H](CO)[C@@H](O)[C@@H]1F`, for which, in [1], the Potency result is “inactive”. In addition, the Potency in test [2] was 106 nM (active) and 263 nM (active); in [3] it was 188 nM (active) and 332 nM (active).

`N[C@@H](CC(=O)Nc1ccc(Oc2cc(F)c(F)cc2Br)cc1)C(=O)O`: the Potency entry in test [1], in test [2] and in test [3] was “inactive” throughout.

Take `O=C(Nc1cccc(C(F)(F)F)c1)Nc1ccc(Br)cc1-c1nn[nH]n1`: the Potency entry in test [1], in [2] and in test [3] was “inactive” throughout.

For the compound `Cc1cnn(-c2ccccc2)c1NC(=O)COCc1ccccc1`, the Potency result in [1], in test [2] and in [3] was “inactive” each time.

For `Cc1cc(F)ccc1-c1nc(NCCN=C(N)NC#N)nc2c1ccc(=O)n2-c1c(F)cccc1F`, in test [1], the Potency entry is “inactive”. For the same compound, the Potency in [2] and in test [3] was 14.6 µM (active) throughout.

`C[C@@H]1CN(c2c(F)c(F)c3c(=O)c(C(=O)O)cn(C4CC4)c3c2F)C[C@H](C)N1`: the Potency entry in test [1] is “inactive”. Further, the Potency entry in [2] is “inactive”. Also, in test [3], the Potency is 4.61 µM (active) and the viability, % of control was 79.8% [at 9.25 µM]. Moreover, the activity (max response) in [13] was 12.9%.

`O=C(O)[C@H]1Cc2ccccc2CN1`: the activity change, negative = inhibition in [1] was 2.34% [at 11.5 µM]. Also, in [2], the viability (% of control) is 95.6% [at 4.97 µM]. For the same compound, in test [3], the viability, % of control is 101% [at 4.97 µM].

Regarding `Cc1coc2c1C(=O)C(=O)c1c-2ccc2c1CCCC2(C)C`, the Potency result in test [1], in [4], in test [5], in [6], in test [7] and in [8] was “inactive” in each case. The Potency result in test [9], in test [10] and in [11] was “inactive” throughout. Also, the Potency in [2] and in [3] was 1.86 µM (active) each time.

Source of the values: PubChem BioAssay (NCATS).
